Where “and” joins values, the source holds several entries; their conditions need not be identical. Equal values may be shown once. Calls of active or inactive are those of the source. The call rests on the fitted dose curve.
Target: Glucocorticoid receptor (Homo sapiens) (UniProt P04150)
Assay: GR-EFC Redistribution (AID 451)
Details: CHO-K1 GR-EFC translocation, beta-gal luminescence, 2 h
From the text: NIH Molecular Libraries Screening Centers Network [MLSCN]
NIH Chemical Genomics Center [NCGC]
The glucocorticoid receptor (GR) is a cytoplasmic receptor that belongs to the nuclear receptor family of ligand-dependent transcription factors. Upon glucocorticoid binding to its receptor, the glucocorticoid-GR complex translocates into the nucleus, where it binds as a dimer to specific DNA sequences (glucocorticoid response elements), enhancing or suppressing transcription of a wide variety of glucocorticoid-responsive genes. In addition to their important roles in normal physiology and metabolism, glucocorticoids are administered exogenously as treatments for a wide variety of allergic, autoimmune, and neoplastic conditions. Identification of compounds that modulate aspects of GR signalling would be useful in dissecting glucocorticoid response pathways as well as developing GR modulators with more targeted clinical effects.
Traditionally, GR modulators have been identified using receptor binding or direct transactivation assays. However, assays for glucocorticoid-dependent nuclear translocation can also be used to screen for compounds affecting GR signaling.
Immunocytochemical staining has been used to assay for GR translocation, but is not suitable for high throughout screening due to the multiple reagent addition and wash steps required. Recently, a novel cell-based GR assay in Enzyme Fragment Complementation (EFC) format was developed by DiscoveRx (Fremont, CA). The assay uses EFC of b-galactosidase (b-gal) as an indicator of GR-translocation in engineered CHO-K1 biosensor cells. The enzyme acceptor (EA) fragment of b-gal resides in the nucleus , as designed through the use of a proprietary set of sequence additions and modifications. The small peptide enzyme donor (ED) fragment of b-gal is fused directly to the C-terminus of GR, and is localized in the cytoplasm is the absence of receptor signaling. Upon binding to a GR ligand, the complex translocates to the nucleus, where intact enzyme activity is restored by complementation and b-gal activity is detected. We optimized this GR-EFC assay in homogenous 1536-well plate assay format for high throughput screening.
NCGC Assay Protocol Summary:
CHO-K1 cells stably expressing NLS-enzyme acceptor fragment (EA) of b-gal and GR-enzyme donor (ED) fragment of b-gal were maintained in F12 medium (Invitrogen, Carlsbad, CA) at 37 Celsius degrees under a humidified atmosphere containing 5% CO2 and 95% air. The medium contained 10% FBS, 2 mM L-glutamine, 50 U/ml penicillin 50 ug/ml streptomycin, and 250 ug/ml hygromycin and 500 ug/ml G418 (Invitrogen).
GR-translocation was measured beta-gal enzyme activity using the PathHunter Detection Kit containing cell membrane permeablizing reagent and beta-gal substrate (DiscoveRx, Fremont, CA). All compounds were screened as titrations from 0.6 nM to 46 uM final concentration. The assay was performed in 1536-well format as follows:
5 uL cell suspension (1,000 cells)/well
Incubation at 37 Celsius degrees for two hours
1.25 uL 1X detection buffer from the kit supplied by DiscoveRx
Incubation at room temperature for one hour
Read plate in luminescence mode in ViewLux plate reader (PerkinElmer)
Keywords: NIH Roadmap, MLSCN, MLI, MLSMR, GR-EFC, GREFC, qHTS, NCGC
Potency means the concentration at half of the fitted maximal effect.

Chain of Glucocorticoid receptor (Homo sapiens) (P04150 whole entry, looked up): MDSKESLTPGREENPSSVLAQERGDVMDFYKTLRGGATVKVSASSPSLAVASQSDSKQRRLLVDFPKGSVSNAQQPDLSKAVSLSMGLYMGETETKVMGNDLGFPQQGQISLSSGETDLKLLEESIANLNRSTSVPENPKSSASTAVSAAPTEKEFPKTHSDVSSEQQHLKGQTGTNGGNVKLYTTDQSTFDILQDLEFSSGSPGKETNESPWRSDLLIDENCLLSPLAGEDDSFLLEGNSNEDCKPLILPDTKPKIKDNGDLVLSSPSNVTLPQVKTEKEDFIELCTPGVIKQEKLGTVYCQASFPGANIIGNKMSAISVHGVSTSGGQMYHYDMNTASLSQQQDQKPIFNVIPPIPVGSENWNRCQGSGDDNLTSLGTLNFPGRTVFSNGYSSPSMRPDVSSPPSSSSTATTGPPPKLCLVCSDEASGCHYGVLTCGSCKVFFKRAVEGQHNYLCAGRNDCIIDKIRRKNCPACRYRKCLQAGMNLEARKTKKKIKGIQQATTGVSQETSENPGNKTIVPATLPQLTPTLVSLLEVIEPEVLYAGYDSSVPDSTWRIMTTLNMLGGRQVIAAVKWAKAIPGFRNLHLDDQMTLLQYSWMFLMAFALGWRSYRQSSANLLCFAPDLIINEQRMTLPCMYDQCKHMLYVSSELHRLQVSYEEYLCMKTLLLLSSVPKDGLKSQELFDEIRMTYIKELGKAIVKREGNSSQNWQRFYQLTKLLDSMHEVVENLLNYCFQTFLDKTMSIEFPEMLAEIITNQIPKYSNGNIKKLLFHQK

SMILES	Potency
COc1ccc2c(c1)C(=O)N(CCc1ccc(S(=O)(=O)NC(=O)NC3CCCCC3)cc1)C(=O)C2(C)C	> 20.6 µM (inactive)
Cc1cc(N)c2ccccc2[n+]1CCCCCCCCCC[n+]1c(C)cc(N)c2ccccc21	> 46 µM (inactive) and > 20.6 µM (inactive)
Nc1ccc(S(=O)(=O)NC(=O)c2ccccc2)cc1	> 20.6 µM (inactive)
CC(C)NC[C@H](O)c1ccc(O)c(O)c1	> 46 µM (inactive) and > 20.6 µM (inactive)
O=c1cc(CO)occ1O	> 46 µM (inactive)
Cc1cc(CC(=O)O)n(C)c1C(=O)c1ccc(Cl)cc1	> 20.6 µM (inactive)
CN(C)CCCN1c2ccccc2Sc2ccc(Cl)cc21	> 46 µM (inactive) and > 20.6 µM (inactive)
NC(N)=NCCC[C@H](N)C(=O)O	> 46 µM (inactive)
NS(=O)(=O)c1cc2c(cc1Cl)NC(CSCc1ccccc1)=NS2(=O)=O	> 20.6 µM (inactive)
Cc1cc2c(cc1S(N)(=O)=O)S(=O)(=O)CCC2	> 20.6 µM (inactive)
Nc1ccc(S(=O)(=O)Nc2nccs2)cc1	> 20.6 µM (inactive)
CC1=C(CC(=O)O)c2cc(F)ccc2/C1=C\c1ccc(S(C)=O)cc1 (stereo not given)	> 46 µM (inactive) and > 20.6 µM (inactive)
C[C@H](N)[C@H](O)c1cccc(O)c1	> 20.6 µM (inactive)
CCCCN(CCCC)CCCOC(=O)c1ccc(N)cc1	> 20.6 µM (inactive)
COC(=O)C1=C(C)NC(C)=C(C(=O)OC)C1c1ccccc1[N+](=O)[O-]	> 46 µM (inactive) and > 20.6 µM (inactive)
CCCn1cnc2c1c(=O)n(CCCCC(C)=O)c(=O)n2C	> 46 µM (inactive)
Cc1c(Cl)cccc1Nc1ccccc1C(=O)O	> 20.6 µM (inactive)
N=c1c[n+](N2CCOCC2)[n-]o1	> 46 µM (inactive)
CC1(C)OC(=O)NC1=O	> 20.6 µM (inactive)
CN(C)CCC=C1c2ccccc2CCc2ccccc21	> 46 µM (inactive) and > 20.6 µM (inactive)
NC1CCN(c2cccc(Cl)n2)CC1	> 46 µM (inactive)
Cc1cccc(Nc2cc(Cl)nc(SCC(=O)O)n2)c1C	> 46 µM (inactive) and > 9.22 µM (inactive)
CCCCOC(=O)c1ccc(O)cc1	> 20.6 µM (inactive)
C#CCN(C)Cc1ccccc1	> 46 µM (inactive) and > 20.6 µM (inactive)
C=Cc1c(C)c2cc3[nH]c(cc4nc(cc5nc(cc1[nH]2)C(C)=C5CCC(=O)O)C(CCC(=O)O)=C4C)c(C)c3C=C	> 46 µM (inactive)
CC(=O)c1ccc2c(c1)N(CCCN(C)C)c1ccccc1S2	> 20.6 µM (inactive)
OCCN1CCN(CCCN2c3ccccc3Sc3ccc(Cl)cc32)CC1	> 46 µM (inactive) and > 20.6 µM (inactive)
CCOc1ccc2ccccc2c1C(=O)N[C@@H]1C(=O)N2[C@@H]1SC(C)(C)[C@@H]2C(=O)O	> 20.6 µM (inactive)
CNCCCC1c2ccccc2C=Cc2ccccc21	> 46 µM (inactive) and > 20.6 µM (inactive)
CCCCOc1cc(C(=O)OCCN(CC)CC)ccc1N	> 20.6 µM (inactive)
